{"source": "PubChem BioAssay AID463173", "about": "(ICCB-Longwood Screening Facility, Harvard Medical School, 2010)", "note": "Out of some 52,000 compounds screened, about 4,300 (8.3%) were called active. Cut-off read from the data, not from the text of the source: active = survival mostly below about 52% (no sharp cut-off); inactive = mostly above about 56%. For the sample, actives were picked, then their nearest neighbours and some compounds at random.", "data": [{"test_system": "DeltatarO mutant", "assay": "growth inhibition of S. aureus wild type versus tarO mutant, primary screen, teichoic acid synthesis inhibitors, RN4220, OD600 (AID 463173)", "settings": "OD600, 18 h, stronger effect = lower value, screened at 18.75 µg/mL (by protocol)", "values": [{"smiles": "CC1CCN(S(=O)(=O)c2ccc(NC(=O)CSc3nnnn3C)cc2)CC1", "survival": "97% (inactive)"}, {"smiles": "CCOC(=O)c1ccc2c(c1)N(CC#N)C(=O)C(C)(C)O2", "survival": "94% (inactive)"}, {"smiles": "CCOC(=O)c1cc(OC(=O)c2cc(OC)cc(OC)c2)n(-c2ccccc2)n1", "survival": "62% (inactive)"}, {"smiles": "COc1cc(OC)c(N(C)C(=O)c2sc3nc4n(c(=O)c3c2C)CCCC4)cc1Cl", "survival": "53% (inactive)"}, {"smiles": "CC(=O)Nc1ccc(NC(=O)c2ccc3c(c2)CCN3S(=O)(=O)c2ccc(C)cc2)cc1", "survival": "62% (inactive)"}, {"smiles": "CCNc1nc(NCC)nc(N(n2cnnc2)S(=O)(=O)c2ccc(C)cc2)n1", "survival": "1% (active)"}, {"smiles": "CCOc1ccccc1NC(=O)CCc1nc(-c2cccc(C)c2)no1", "survival": "73% (inactive)"}, {"smiles": "COc1ccc(CNC(=O)c2ccc(Cn3c(=O)c4cccn4c4cccnc43)cc2)c(OC)c1", "survival": "58% (active)"}, {"smiles": "CCOc1ccc(C(=O)OC(C)CN2CCCCC2)cc1", "note": "(stereo not drawn)", "survival": "96% (inactive)"}, {"smiles": "CCNC(=O)c1sc2ccccc2c1Cl", "survival": "105% (inactive)"}, {"smiles": "Clc1ccccc1-c1nnc(SCc2nc(-c3ccccc3)no2)n1-c1ccccc1", "survival": "52% (inactive)"}, {"smiles": "CC1CCc2onc(C(=O)Nc3ccc(Cl)cc3)c2C1", "note": "(stereo not drawn)", "survival": "75% (inactive)"}, {"smiles": "COc1ccc(NC(=O)c2cc(S(=O)(=O)N3CCOCC3)ccc2OC)cc1", "survival": "89% (inactive)"}, {"smiles": "Cc1ccccc1CNC(=O)C(=O)NCC(c1ccco1)S(=O)(=O)c1cccs1", "note": "(stereo not drawn)", "survival": "70% (inactive)"}, {"smiles": "CCOc1ccccc1NC(=O)N(C)CCc1c(C)nn(CC)c1C", "survival": "120% (inactive)"}, {"smiles": "O=C(Nc1cc(C(F)(F)F)ccc1Cl)c1cc(-c2ccc3c(c2)OCCO3)on1", "survival": "116% (inactive)"}, {"smiles": "COc1ccccc1NC(=O)CSc1nnc2c3ccccc3n(C(C)C)c2n1", "survival": "33% (active)"}, {"smiles": "Cc1ccc2c(c1)-c1c(c(C(=O)NCCc3ccccc3)nn1C)CS2", "survival": "37% (active)"}, {"smiles": "Cc1ccc(-n2nnc(-c3nsc(NC(=O)c4cccc(Cl)c4)n3)c2C)cc1C", "survival": "76% (inactive)"}, {"smiles": "CCOC(=O)c1ccc(NC(=O)C2CCN(S(=O)(=O)Cc3ccccc3)CC2)cc1", "survival": "66% (inactive)"}, {"smiles": "COc1ccc(C(C)C)cc1S(=O)(=O)NCCc1c(C)[nH]c2ccc(C)cc12", "survival": "84% (inactive)"}, {"smiles": "O=S(=O)(Nc1ccc(-c2ccc(N3CCCC3)nn2)cc1)c1ccc(Br)cc1", "survival": "94% (inactive)"}, {"smiles": "COc1ccc(-n2nc3ccc(NC(=O)c4ccc(-c5cc(Cl)ccc5Cl)o4)cc3n2)cc1", "survival": "40% (active)"}, {"smiles": "CC(=O)Nc1ccc(Nc2ncnc3sc4c(c23)CCCC4)cc1", "survival": "76% (inactive)"}, {"smiles": "Cc1cccc(-c2noc(-c3ccccc3OCC(=O)Nc3ccc([N+](=O)[O-])cc3)n2)c1", "survival": "50% (inactive)"}, {"smiles": "COc1cccc(NC(=O)c2oc3ccccc3c2NC(=O)c2ccccc2C)c1", "survival": "43% (active)"}, {"smiles": "Cc1cccc(NC(=O)c2ccc3c(c2)CCN3S(=O)(=O)c2ccccc2)c1C", "survival": "38% (active)"}, {"smiles": "Cc1ccc(CN(C(=O)COc2ccc(Cl)c(C)c2)c2ccccn2)o1", "survival": "52% (inactive)"}, {"smiles": "COc1cccc(NC(=O)CSc2nnc(NC(=O)NC3CCCCC3)s2)c1", "survival": "75% (inactive)"}, {"smiles": "Cc1ccc(NC(=O)c2sc3nc4c(cc3c2N)CN(Cc2ccccc2)CC4)cc1", "survival": "110% (inactive)"}, {"smiles": "COc1ccc(CNC(=O)c2ccc(NC(=O)N3CCSc4ccccc43)cc2)cc1", "survival": "56% (inactive)"}, {"smiles": "CCCn1c(-c2ccc(S(=O)(=O)N3CCOCC3)cc2)csc1=Nc1ccc(OCC)cc1", "survival": "70% (inactive)"}, {"smiles": "O=C(CSc1nnc(COc2ccc(Cl)cc2)o1)Nc1ccccc1", "survival": "51% (inactive)"}, {"smiles": "Cc1ccc(C)c(Nc2nn3c(=O)c4cc5c(cc4nc3s2)OCO5)c1", "survival": "37% (active)"}, {"smiles": "CCOc1ccc(CCNC(=O)CCCn2nc(C)c3sc4ccccc4c3c2=O)cc1", "survival": "72% (inactive)"}, {"smiles": "O=C(CSc1ncc2c(n1)-c1ccccc1N(Cc1ccc(Cl)cc1)S2(=O)=O)c1ccccc1", "survival": "144% (inactive)"}, {"smiles": "COc1cc(NS(=O)(=O)c2ccc3oc(=O)c4ncn(C)c4c3c2)cc(OC)c1", "survival": "126% (inactive)"}, {"smiles": "COc1ccc(N2CCN(C(=O)c3nn(-c4ccc(C)cc4)c(=O)n(C)c3=O)CC2)cc1", "survival": "71% (inactive)"}, {"smiles": "CCC(c1nnnn1Cc1ccccc1)N1CCN(c2cccc(Cl)c2)CC1", "note": "(stereo not drawn)", "survival": "89% (inactive)"}, {"smiles": "Cc1ccc(-c2c3c(=O)n(C)c(=O)n(C)c3c3c(C(F)(F)F)nc4ccccc4n23)cc1", "survival": "77% (inactive)"}, {"smiles": "Cn1cc(S(=O)(=O)c2cccc(Cl)c2)c(=O)c2cc(F)c(N3CCN(c4ccccc4)CC3)cc21", "survival": "6% (active)"}, {"smiles": "CC(C)CCn1nnnc1CN1CCN(Cc2ccc3c(c2)OCO3)CC1", "survival": "69% (inactive)"}, {"smiles": "CCOc1ccc(CN(C(=O)c2cc(=O)c3cc(C)cc(C)c3o2)C2CCS(=O)(=O)C2)cc1", "note": "(stereo not drawn)", "survival": "56% (inactive)"}, {"smiles": "CCOc1ccc2c(c1)NC(c1cccs1)=NC(c1ccc(F)cc1)=N2", "survival": "50% (inactive)"}, {"smiles": "NC(=O)c1ccc(NC(=O)C2CCN(S(=O)(=O)Cc3ccccc3)CC2)cc1", "survival": "87% (inactive)"}, {"smiles": "COC(=O)c1ccccc1NC(=O)CN(c1ccc(Cl)cc1)S(=O)(=O)c1ccc(OC)cc1", "survival": "72% (inactive)"}, {"smiles": "CCCCn1c(COc2cccc(OC)c2)nc2ccccc21", "survival": "57% (inactive)"}, {"smiles": "CCOc1ccc(OCC)c(-n2cnnn2)c1", "survival": "71% (inactive)"}, {"smiles": "Cc1oc2c(cc(NS(=O)(=O)c3ccc(C(C)C)cc3)c3ccccc32)c1C(=O)OCc1ccccc1", "survival": "81% (inactive)"}, {"smiles": "Cc1cc(OCCn2cc(C(=O)c3ccco3)c3ccccc32)ccc1Cl", "survival": "53% (inactive)"}, {"smiles": "O=C(NCc1ccco1)Nc1ccccc1", "survival": "94% (inactive)"}, {"smiles": "COCCn1c(=O)[nH]c2cc(C(=O)N3CCN(c4ccc(F)cc4)CC3)ccc2c1=O", "survival": "70% (inactive)"}, {"smiles": "O=C(NC1CCCCC1)c1ccc2c(c1)sc1nc(-c3ccccc3)cn12", "survival": "69% (inactive)"}, {"smiles": "O=C(Cn1c(=O)n(CCc2ccccc2)c(=O)c2c3c(sc21)CCCC3)Nc1ccc(F)c(F)c1", "survival": "84% (inactive)"}, {"smiles": "CCNC1CC(=O)N(c2ccc(C(=O)OCC)cc2)C1=O", "note": "(stereo not drawn)", "survival": "112% (inactive)"}, {"smiles": "C=CCSc1nnc(-c2ccccc2)n1-c1ccccc1", "survival": "103% (inactive)"}, {"smiles": "Cc1ccc(NC(=O)Cn2ncn3c(cc4ccccc43)c2=O)c(C)c1", "survival": "45% (active)"}, {"smiles": "CCN1C(=O)c2ccccc2Sc2ccc(NC(=O)c3ccc(C#N)cc3)cc21", "survival": "102% (inactive)"}, {"smiles": "COc1ccc(C(=O)Nc2nnc(S(=O)(=O)N3CCCc4ccccc43)s2)cc1", "survival": "49% (inactive)"}, {"smiles": "COc1ccccc1Nc1c2c(nc3ccc(NC(=O)c4ccccc4F)cc13)CCCC2", "survival": "82% (inactive)"}, {"smiles": "COc1ccc(OC)c(NC(=O)CSc2c3c(nc4cc(Cl)ccc24)CCCC3)c1", "survival": "86% (inactive)"}, {"smiles": "CCOC(=O)c1cnc2cc(C(F)(F)F)ccc2c1N1CCN(c2cccc(Cl)c2)CC1", "survival": "84% (inactive)"}, {"smiles": "COCCCNC(=O)C(=O)NCC(c1ccc2c(c1)OCO2)N1CCOCC1", "note": "(stereo not drawn)", "survival": "95% (inactive)"}, {"smiles": "COc1cccc(C(=O)Nc2cccc(OCc3cc(=O)n4c5c(sc4n3)CCCC5)c2)c1", "survival": "51% (active)"}, {"smiles": "O=c1c(S(=O)(=O)c2ccccc2)cn(Cc2ccc(F)cc2)c2cc(N3CCCCC3)c(F)cc12", "survival": "80% (inactive)"}, {"smiles": "Cc1cccc(NC(=O)CN2c3ccccc3S(=O)(=O)c3ccccc32)c1C", "survival": "0% (active)"}, {"smiles": "CCCNC(=O)c1ccc2c(c1)ncn2-c1ccc(C)cc1C", "survival": "75% (inactive)"}, {"smiles": "Cc1cccc(OCC(=O)Nc2cccc(-c3nc4ccccc4s3)c2)c1", "survival": "7% (active)"}]}]}
